Screening data deposited in PubChem BioAssay by The Scripps Research Institute Molecular Screening Center.
TEAD-YAP inh: TEAD-YAP interaction inhibition | HEK-TIYL cells, TEAD-Gal4/YAP UAS-luciferase luminescence | inhibition, % at 9.12 µM | 640,000 tested, 1.4% active | AID 1259422; in the data active means inhibition above about 32%
GPR151 ag: activates the human receptor GPR151 | Q8TDV0 | PathHunter beta-arrestin GPR151 cells, luminescence | activation, % at 11.2 µM | 650,000 tested, 1% active; in the data active means activation above about 4.9%
Target sequence (Q8TDV0 whole entry, looked up): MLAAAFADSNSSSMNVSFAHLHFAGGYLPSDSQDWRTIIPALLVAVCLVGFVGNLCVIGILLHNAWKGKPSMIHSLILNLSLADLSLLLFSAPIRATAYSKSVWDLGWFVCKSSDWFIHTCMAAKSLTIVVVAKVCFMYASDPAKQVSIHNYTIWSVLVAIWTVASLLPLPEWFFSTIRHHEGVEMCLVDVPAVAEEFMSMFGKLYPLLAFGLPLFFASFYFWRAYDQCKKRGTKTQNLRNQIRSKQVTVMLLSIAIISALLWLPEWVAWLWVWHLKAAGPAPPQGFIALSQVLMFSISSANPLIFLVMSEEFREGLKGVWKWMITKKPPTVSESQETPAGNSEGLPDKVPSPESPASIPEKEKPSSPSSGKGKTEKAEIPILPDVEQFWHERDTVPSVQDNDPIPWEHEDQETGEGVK
FBW7 act: human FBW7 E3 ligase activation, primary screen | Q969H0 | AlphaScreen FBW7–phospho-cyclin E peptide binding, activator screen | normalized activity (activation), % at 26.1 µM | 650,000 tested, 0.13% active | AID 1259310; in the data active means normalized activity above about 1.9%;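 further: purified mutant Fbw7 with reduced substrate affinity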
MITF inh: inhibitors of human MITF | O75030 | AlphaScreen MITF homodimerization, bead proximity signal | inhibition, % at 2.6 µM | 650,000 tested, 0.91% active | AID 1259374; in the data active means inhibition above about 50%
GPR151 confirm: human GPR151 activation, confirmation screen; 6,700 tested, under 10 active; activation, % at 11.2 µM; GPR151 PathHunter beta-arrestin cells, luminescence, 90 min; % of EA-reagent control over plate median; shares compounds with GPR151 ag; AID 1508609;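 active means mean percent activation across replicates above the confirmation screen cutoff of 4.91%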
GPR119 counter: activates human GPR119 in a GPR151 counter-screen. shares compounds with GPR151 ag. GPR119 PathHunter beta-arrestin cells, luminescence, 90 min; 0 = compound-well median, 100 = enzyme-acceptor control. activation, % at 11.2 µM. 6,700 tested, 0.3% active. AID 1508611;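 active means mean percent activation in the counterscreen above 29.09%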;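 further: counterscreen on off-target GPR119 to flag nonselective hits from the GPR151 activator screen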
Hits are given with their value; ! = a repeat was not active. The list is not random: actives were taken first. Their share in the collection is about 3.5%.

CCc1ccc(N(C(=O)c2csnn2)C(C(=O)NC(C)(C)CC)c2ccncc2)cc1 (stereo unspecified) was read as TEAD-YAP inh inactive, GPR151 ag 22, FBW7 act inactive, MITF inh inactive, GPR151 confirm inactive and GPR119 counter inactive.
`CCC(C)(C)n1nnnc1CN1CCC(c2nc3ccc(C)cc3[nH]2)CC1` gave TEAD-YAP inh inactive, GPR151 ag inactive, FBW7 act inactive and MITF inh inactive.
Screening COc1ccc(/C=C2\SC(N)=NC2=O)cc1OC returned TEAD-YAP inh inactive, GPR151 ag 9.1, FBW7 act inactive, MITF inh inactive, GPR151 confirm inactive and GPR119 counter inactive.
Screening Cc1csc(=Nc2ccccc2F)n1/N=C/c1ccsc1 returned TEAD-YAP inh inactive, GPR151 ag inactive, FBW7 act inactive and MITF inh inactive.
Screening COc1ccc(Cl)cc1N1C(=O)C2C3C=CC(CC3)C2C1=O (stereo unspecified) returned TEAD-YAP inh inactive, GPR151 ag inactive, FBW7 act inactive and MITF inh inactive.
Screening CN1C/C(=C/c2cccs2)c2nc3ccccc3c(C(=O)O)c2C1 returned TEAD-YAP inh inactive, GPR151 ag inactive, FBW7 act inactive and MITF inh inactive.
`COc1ccc(Nc2nc(N)nc(CN3C(=O)c4ccccc4C3=O)n2)cc1` gave TEAD-YAP inh inactive, GPR151 ag 6.9, FBW7 act inactive, MITF inh inactive, GPR151 confirm inactive and GPR119 counter inactive.
Screening CC(C)(C)c1nnc(NC(=O)c2ccc(Cl)nc2Cl)s1 returned TEAD-YAP inh inactive, GPR151 ag 8.1, FBW7 act inactive, MITF inh inactive, GPR151 confirm inactive and GPR119 counter inactive.
For Cc1ccc(/C=C/C(=O)n2nc(C)cc2C)cc1 the results were TEAD-YAP inh inactive, GPR151 ag inactive, FBW7 act inactive and MITF inh inactive.
`O=C(Nc1ccc([N+](=O)[O-])cn1)C1CCCCC1` gave TEAD-YAP inh inactive, GPR151 ag 9.2, FBW7 act inactive, MITF inh inactive, GPR151 confirm inactive and GPR119 counter inactive.
O=c1c2ccccc2nc(SCc2ccncc2)n1CC1CCCO1 (stereo unspecified) was read as TEAD-YAP inh inactive, GPR151 ag 6.2, FBW7 act inactive, MITF inh inactive, GPR151 confirm inactive and GPR119 counter inactive.
For COc1ccc(Cl)cc1NC(=O)CCn1nc(C)c(C)c1C the results were TEAD-YAP inh inactive, GPR151 ag inactive, FBW7 act inactive and MITF inh inactive.
For CC1CCCN(c2nc3c(c(=O)[nH]2)CCN(CC2CCC=CO2)C3)C1 (stereo unspecified) the results were TEAD-YAP inh inactive, GPR151 ag 9.5, FBW7 act inactive, MITF inh inactive, GPR151 confirm inactive and GPR119 counter inactive.
`CC1=C(C(=O)OCCc2ccccc2)C(c2ccccc2F)C2=C(CC(c3cccs3)CC2=O)N1` (stereo unspecified) gave TEAD-YAP inh inactive, GPR151 ag inactive, FBW7 act inactive and MITF inh inactive.
`COc1ccc(C(=O)N2CCNC(=O)C2CC(=O)Nc2ccc(C)c(C)c2)cc1` (stereo unspecified) gave TEAD-YAP inh inactive, GPR151 ag 5.6, FBW7 act inactive, MITF inh inactive, GPR151 confirm inactive and GPR119 counter inactive.
For CC(C)(COC(=O)c1cccc2ccccc12)N=C1NS(=O)(=O)c2ccccc21 the results were TEAD-YAP inh inactive, GPR151 ag 6.1, FBW7 act inactive, MITF inh inactive, GPR151 confirm inactive and GPR119 counter inactive.
Screening CCOc1ccc(C(=O)Nc2cccc(S(N)(=O)=O)c2)cc1Br returned TEAD-YAP inh inactive, GPR151 ag inactive, FBW7 act inactive and MITF inh inactive.
O=[N+]([O-])c1c(N2CCCCC2)c([N+](=O)[O-])c2nsnc2c1N1CCCCC1 was read as TEAD-YAP inh inactive, GPR151 ag 5.6, FBW7 act inactive, MITF inh inactive, GPR151 confirm inactive and GPR119 counter inactive.
Screening Cc1ccc(F)cc1N1C(=O)CSC1c1ccc(Cl)cc1 (stereo unspecified) returned TEAD-YAP inh inactive, GPR151 ag inactive, FBW7 act inactive and MITF inh inactive.
Screening O=c1oc2c3c(ccc2c2c1CCC2)OCN(c1ccc(F)cc1)C3 returned TEAD-YAP inh inactive, GPR151 ag 5.1, FBW7 act inactive, MITF inh inactive, GPR151 confirm inactive and GPR119 counter inactive.
CCOc1cc(CN2CCN(Cc3cccc(C)c3)CC2)ccc1OC was read as TEAD-YAP inh inactive, GPR151 ag inactive, FBW7 act inactive and MITF inh inactive.
O=C(N/C(=C\c1cccc([N+](=O)[O-])c1)C(=O)N1CCOCC1)c1ccco1 was read as TEAD-YAP inh inactive, GPR151 ag 6.9, FBW7 act inactive, MITF inh inactive, GPR151 confirm inactive and GPR119 counter inactive.
For Cc1nn(CC(=O)N2c3ccccc3CC2C)c(C)c1[N+](=O)[O-] (stereo unspecified) the results were TEAD-YAP inh inactive, GPR151 ag inactive, FBW7 act inactive and MITF inh inactive.
For CC(=O)c1ccc(NC(=O)c2ccc([N+](=O)[O-])cc2)cc1 the results were TEAD-YAP inh inactive, GPR151 ag inactive, FBW7 act inactive and MITF inh inactive.
Screening CCC(C)N1C(=O)/C(=C\c2ccco2)SC1=S (stereo unspecified) returned TEAD-YAP inh inactive, GPR151 ag 8.1, FBW7 act inactive, MITF inh inactive, GPR151 confirm inactive and GPR119 counter inactive.
`COc1ccc(-c2cc(=O)c3c(O)cc(O)cc3o2)cc1O` gave TEAD-YAP inh inactive, GPR151 ag inactive, FBW7 act inactive and MITF inh inactive.
CCOC(=O)c1nc(N)nc(Nc2ccccc2)n1 was read as TEAD-YAP inh inactive, GPR151 ag 11, FBW7 act inactive, MITF inh inactive, GPR151 confirm inactive and GPR119 counter inactive.
`Cc1ccc(-c2cnc3c(Nc4ccc5[nH]ccc5c4)nccn23)cc1` gave TEAD-YAP inh inactive, GPR151 ag inactive, FBW7 act inactive and MITF inh inactive.
`COc1ccccc1CN1CCNC(=O)C1CC(=O)NCc1ccc(F)cc1` (stereo unspecified) gave TEAD-YAP inh inactive, GPR151 ag inactive, FBW7 act inactive and MITF inh inactive.
For CCCNC(=O)c1ccc2c(c1)nc(C)n2-c1cc(C)ccc1OC the results were TEAD-YAP inh inactive, GPR151 ag inactive, FBW7 act inactive and MITF inh inactive.
Screening CCCN1C(=O)CC(c2ccco2)Sc2ccccc21 (stereo unspecified) returned TEAD-YAP inh inactive, GPR151 ag 5.3, FBW7 act inactive, MITF inh inactive, GPR151 confirm inactive and GPR119 counter inactive.
CCCC(c1nnnn1CCOC)N1CCN(c2cccc(C(F)(F)F)c2)CC1 (stereo unspecified) was read as TEAD-YAP inh inactive, GPR151 ag 5.4, FBW7 act inactive, MITF inh inactive, GPR151 confirm inactive and GPR119 counter inactive.
